# Experimental data from PubChem BioAssay AID2283149 (EPA ToxCast).
# Inconclusive results are not listed. Active and inactive are the calls of the source. The calls were made as follows: active = hit-call score of the fitted dose curve at least 0.9, where 1 is the maximum; inconclusive = response in the unintended direction; inactive = score below 0.9.
# Biological target: human Casein Kinase 1-alpha (CK1a), CSNK1A1 (gene 1452) (UniProt P48729)
# Test: NVS_ENZ_hCK1a: NovaScreen (NVS) Enzymatic Assay for human Casein Kinase 1-alpha (CK1a)
# Protocol: NVS_ENZ_hCK1a is a biochemical, single-readout assay that uses extracted gene-proteins in a cell-free assay. Measurements were taken 1 hour after chemical dosing in a 384-well plate.NVS_ENZ_hCK1a is one of one assay component(s) measured or calculated from the NVS_ENZ_hCK1a assay. It is designed to make measurements of enzyme activity, a form of enzyme reporter, as detected with fluorescence intensity signals by Fluorescence and electrophoretic mobility shift technology.Data from the assay component NVS_ENZ_hCK1a was analyzed into 1 assay endpoint. This assay endpoint, NVS_ENZ_hCK1a, was analyzed in the positive analysis fitting direction relative to DMSO as the negative control and baseline of activity. Using a type of enzyme reporter, loss-of-signal activity can be used to understand changes in the enzymatic activity as they relate to the gene CSNK1A1. Furthermore, this assay endpoint can be referred to as a primary readout, because this assay has produced multiple assay endpoints where this one serves a enzymatic activity function. To generalize the intended target to other relatable targets, this assay endpoint is annotated to the kinase intended target family, where the subfamily is serine/threonine kinase.
# Binding assays used specific radioligands (tritiated, iodinated) with non-radioactive competitive displacement ligands in agonist or antagonist protocols (as indicated) and various reference compounds and inhibitors to titrate specific binding to receptors and transporters. Most enzyme assays (CYPs, kinases, phosphatases, proteases, HDACs) used recombinant protein and specific substrates (fluorescence mostly, some colorimetric and radioactive) and inhibitors, followed by a biochemical separation of substrate and product. All assays for the biochemical HTS were initially run in duplicate at a single concentration (10 uM for CYP450 assays and 25 uM for all others). Assay-chemical combinations meeting a pre-defined threshold (e.g., 30% inhibition and other criteria defined below) were then run in singleton concentration-response format with maximum concentration of 20 uM for CYPs and 50 uM for all others. Each assay was run with positive and negative controls, and concurrent controls on every plate. The follow-up (secondary) screen tested active chemical-pairs in concentration series, as well as a few additional assays not tested in the primary screen, some selected negative inactives, and several cases re-run in the concentration series for confirmatory purposes.
# Chain of human Casein Kinase 1-alpha (CK1a), CSNK1A1 (gene 1452) (P48729 whole entry, looked up): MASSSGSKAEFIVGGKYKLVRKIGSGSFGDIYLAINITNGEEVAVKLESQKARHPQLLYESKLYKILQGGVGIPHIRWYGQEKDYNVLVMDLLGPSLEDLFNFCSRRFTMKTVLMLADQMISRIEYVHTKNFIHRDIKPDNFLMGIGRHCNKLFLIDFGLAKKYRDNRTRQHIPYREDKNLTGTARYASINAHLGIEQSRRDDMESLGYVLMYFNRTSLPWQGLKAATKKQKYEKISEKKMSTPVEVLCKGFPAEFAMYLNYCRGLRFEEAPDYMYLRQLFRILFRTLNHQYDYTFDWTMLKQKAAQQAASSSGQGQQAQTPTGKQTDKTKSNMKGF
Structure (SMILES),AC50,outcome
CN(C)[C@@H]1C(=O)C(C(N)=O)=C(O)[C@@]2(O)C(=O)C3=C(O)c4c(O)cccc4[C@@](C)(O)[C@H]3[C@H](O)[C@@H]12,36.4 µM (active),
O=C(Nc1ccc([N+](=O)[O-])cc1Cl)c1cc(Cl)ccc1O,,inactive
S=C(S)NCCNC(=S)S.[Mn+2].[S-]C([S-])=NCCN=C([S-])[S-].[Zn+2],9.19 µM (active),
O=S(=O)(O)C(F)(F)C(F)(F)C(F)(F)C(F)(F)C(F)(F)C(F)(F)C(F)(F)C(F)(F)F,21.1 µM (active),
S=C([S-])NCCNC(=S)[S-].[Mn+2],19.4 µM (active),
Nc1nc(N)nc(NC2CC2)n1,,inactive
O=C(O)C1(C(=O)Nc2ccc(Cl)cc2Cl)CC1,8.67 µM (active),
N#CSCSC#N,,inactive
CO/C=C(/C(=O)OC)c1ccccc1Oc1cc(Oc2ccccc2C#N)ncn1,,inactive
